# Screens as filed in PubChem BioAssay.
# KCNQ2 pot = potentiators of rat KCNQ2 potassium channel; CHO-K1 KCNQ2, FluxOR thallium flux fluorescence; active compounds read high; 0.54% of 310,000 active; B-score at 10 µM; Potassium voltage-gated channel subfamily KQT member 2 (Rattus norvegicus), O88943; AID 2239, 2010;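 active = fluorescence ratio B-score at least 3 SD of library B-scores, with initial fluorescence B-score within 3 of them, cut at about 5.3 in these data; same plate scores as AID 2156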;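 note: B-score of peak minus minimum over baseline fluorescence ratio after K+ and Tl+ stimulus; positive B-score means potentiation of KCNQ2 with more thallium influx and brighter signal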
# Target sequence (O88943 whole entry, looked up): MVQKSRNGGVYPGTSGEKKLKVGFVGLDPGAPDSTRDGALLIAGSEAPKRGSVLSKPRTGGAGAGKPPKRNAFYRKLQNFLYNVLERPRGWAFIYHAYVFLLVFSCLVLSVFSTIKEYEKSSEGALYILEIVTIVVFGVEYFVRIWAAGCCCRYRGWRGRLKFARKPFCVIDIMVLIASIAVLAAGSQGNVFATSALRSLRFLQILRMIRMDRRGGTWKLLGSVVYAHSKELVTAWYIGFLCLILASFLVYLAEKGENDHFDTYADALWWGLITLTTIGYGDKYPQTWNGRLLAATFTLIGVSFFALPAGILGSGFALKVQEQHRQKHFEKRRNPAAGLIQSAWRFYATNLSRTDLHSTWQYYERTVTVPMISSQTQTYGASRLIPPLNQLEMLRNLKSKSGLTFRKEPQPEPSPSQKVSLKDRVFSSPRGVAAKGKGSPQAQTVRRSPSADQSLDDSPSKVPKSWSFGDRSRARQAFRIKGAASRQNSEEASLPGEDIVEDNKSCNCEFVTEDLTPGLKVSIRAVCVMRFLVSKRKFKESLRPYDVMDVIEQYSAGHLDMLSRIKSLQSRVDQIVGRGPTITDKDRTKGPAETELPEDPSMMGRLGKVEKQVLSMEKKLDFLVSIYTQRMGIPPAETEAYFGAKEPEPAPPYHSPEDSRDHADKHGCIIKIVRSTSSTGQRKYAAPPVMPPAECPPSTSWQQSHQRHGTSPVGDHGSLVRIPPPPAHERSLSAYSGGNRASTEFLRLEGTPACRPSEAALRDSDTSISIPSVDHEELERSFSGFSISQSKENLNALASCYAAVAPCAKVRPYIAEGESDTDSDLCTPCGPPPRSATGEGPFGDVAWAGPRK
# KCNQ2 block = rat KCNQ2 potassium channel inhibitors, primary screen, cell-based, CHO-K1, FluxOR thallium flux, B-score. 20 min; active compounds read low. 1.1% of 310,000 active. Potassium voltage-gated channel subfamily KQT member 2 (Rattus norvegicus), O88943. B-score at 10 µM;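 active = fluorescence ratio B-score at most minus 3 library SDs, with starting brightness B-score within 2 library SDs, cut at about -5.5 in these data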
# KCNQ2 block conf = rat KCNQ2 potassium channel inhibitors, confirmation, cell-based, thallium flux. AID 493025, 2011. KCNQ2-expressing cells, inhibition; active compounds read low. shares compounds with KCNQ2 block. 57% of 1,000 active. activity change, negative = inhibition, % at 10 µM;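 note: 0% = vehicle wells and values are ratio percent relative to vehicle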
# KCNQ1 spec = human KCNQ1 channel inhibition, counter-screen for KCNQ2 inhibitor project, cell-based, FluxOR thallium flux. shares compounds with KCNQ2 block. KCNQ1-expressing cells, FluxOR thallium flux fluorescence; active compounds read low. activity change, negative = inhibition, % at 10 µM. 15% of 1,000 active;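 active = activity change at least 3 SD of negative controls below their mean in both duplicate wells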;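 note: CHO cells stably transfected with KCNQ1 and depolarized by potassium stimulus; peak minus minimum fluorescence over baseline after thallium addition; 0% = vehicle negative control and -100% = blank without thallium stimulus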
# CHO Tl ctr = thallium flux change in parental CHO cells, counter-screen for KCNQ2 inhibitor project; 14% of 1,000 active; AID 493029, 2011; shares compounds with KCNQ2 block; activity change, % at 10 µM; active compounds read low;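 note: 0% = vehicle negative controls with stimulus buffer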
# KCNQ2 inh confirm = rat KCNQ2 channel inhibitors, confirmation, cell-based, automated patch clamp, single concentration. shares compounds with KCNQ2 block. KCNQ2-expressing cells, automated patch clamp current. 49% of 550 active. calls only at 10 µM
# * = called active by the depositor; i = inactive; x = no result shown; + = active, no number. Most compounds without a hit are left out; they make up all but 1.6% or so of the library. Unless noted, the rule behind the calls is not given here.
SMILES,KCNQ2 pot,KCNQ2 block,KCNQ2 block conf,KCNQ1 spec,CHO Tl ctr,others
O=C(CSc1nn(-c2ccc(F)cc2)c(=S)s1)NC(=O)NCc1ccco1,x,i,x,x,x,
O=C(/C=C/c1ccc([N+](=O)[O-])cc1)c1cccs1,x,i,x,x,x,
CC1=Nc2ccccc2/C1=C/c1sc(=N)n(-c2nccs2)c1O,-9.9,-9.9*,-52%*,-62%*,-57%*,KCNQ2 inh confirm=i
COc1cccc(CNC(=O)CCC2CCCN(Cc3cc(Cl)ccc3O)C2)c1 (configuration not stated),x,i,x,x,x,
Cc1cccnc1Nc1nc(-c2ccc(O)cc2)cs1,x,i,x,x,x,
COc1ccc(NC(=O)CSCC(=O)Nc2nnc(C3CC3)s2)cc1,x,i,x,x,x,
CNC(=O)/C(=C\c1cccc(Oc2ccccc2)c1)NC(=O)c1ccccc1,x,i,x,x,x,
Cc1cccc(N2C(=O)/C(=C\c3ccc(C(=O)O)cc3)c3ccccc3C2=O)c1,-9.1,-9.1*,-20%*,i,i,KCNQ2 inh confirm=i
CCCOc1cccc(-c2nc3ccccc3c(=O)o2)c1,x,i,x,x,x,
COC(=O)c1cn(NC(=O)c2cc([N+](=O)[O-])ccc2F)c(=O)c2ccccc12,x,i,x,x,x,
C=CCn1c(=O)c(C(=O)NCc2ccccc2Cl)c(O)c2ccccc21,-7.1,-7.1*,i,i,i,
Cc1cccc(C)c1OCc1cc(C(=O)N2CCC(c3ccccc3)CC2)no1,-9.2,-9.2*,-24%*,i,i,KCNQ2 inh confirm=+
C=CCN1C(=O)/C(=C\c2ccco2)C(C(=O)OC)=C1C,0.71,i,x,x,x,
COc1ccc(C(=O)Nc2cc3c(cc2OC)CCCC3)cc1Br,x,i,x,x,x,
O=C(Nc1ccc(C(=O)O)cc1)/C(=C\c1ccccc1)NC(=O)c1ccco1,0.24,i,x,x,x,
CC(=O)Cn1nnc2sc3c(c2c1=O)CCC(C(C)(C)C)C3 (configuration not stated),x,i,x,x,x,
Cc1ccc(S(=O)(=O)N2CCN(C(C)C(=O)N3CCCc4ccccc43)CC2)cc1 (configuration not stated),x,i,x,x,x,
Cc1ccc(NC(=O)c2cc(-c3ccccc3)nn2-c2ccccc2)c(Br)c1,x,i,x,x,x,
Cc1cc2ncn(-c3ncnc4sc5c(c34)CCCC5)c2cc1C,x,i,x,x,x,
COc1ccccc1N1CCN(C(=O)c2cccc(N3C(=O)NC4CC3(C)Oc3ccccc34)c2)CC1 (configuration not stated),-7.7,-7.7*,i,i,i,
O=C(/C=C/Nc1ccc(Nc2ccccc2)cc1)c1cccs1,-7.3,-7.3*,i,i,i,
CCOc1cc(CO)cc(Br)c1OCC(=O)Nc1ccccc1C,x,i,x,x,x,
O=C(Nc1nc2c(s1)CCc1ccccc1-2)c1cccs1,0.02,i,x,x,x,
COCCCN1CCN(C2Cc3ccccc3Sc3ccc(Cl)cc32)CC1 (configuration not stated),x,i,x,x,x,
O=S(=O)(c1ccccc1Cl)N1CCCC(c2nc(-c3cccnc3)no2)C1 (configuration not stated),0.89,i,x,x,x,
SMILES,KCNQ2 pot,KCNQ2 block,KCNQ2 block conf,KCNQ1 spec,CHO Tl ctr,others
Cc1ccc(OCC(=O)N2CCc3ccccc3C2)c(Br)c1,x,i,x,x,x,
CCN(CC)C(=O)c1c2c(nc3ccccc13)-c1ccccc1CC2,-8.8,-8.8*,i,i,i,
Cc1nnc(SC(C)C(=O)NC2CCCc3ccccc32)n1-c1ccccc1 (configuration not stated),-6.6,-6.6*,-37%*,i,i,KCNQ2 inh confirm=+
CCC(Oc1ccccc1)C(=O)Nc1cc(C(F)(F)F)ccc1N1CCOCC1 (configuration not stated),-7,-7*,i,i,i,
Oc1cc(Br)ccc1C=Nc1ccc(N2CCCCC2)cc1,-5.8,-5.8*,x,x,x,
Cc1ccc(SCC(=O)N2c3ccccc3Sc3ccccc32)cc1,-6.6,-6.6*,i,i,i,
COC(=O)c1ccc(N2CCCCC2)c(N)c1,x,i,x,x,x,
O=C(OCC(=O)N1CCN(c2ccccc2)CC1)c1ccc2ccccc2n1,x,i,x,x,x,
CCOc1cc(C(c2c(C)[nH][nH]c2=O)c2c(C)[nH][nH]c2=O)ccc1OC(=O)c1cccc([N+](=O)[O-])c1,x,i,x,x,x,
COCCn1c(=O)[nH]c2cc(C(=O)NC3CCCCCC3)ccc2c1=O,3.3,i,x,x,x,
COc1ccc(C)cc1NC(=O)CNC(c1ccccc1)c1ccc(C)cc1 (configuration not stated),x,i,x,x,x,
COc1ccccc1N1CCN(/N=C/c2cc(Br)ccc2F)CC1,-11,-11*,-18%*,i,i,KCNQ2 inh confirm=i
Cc1cccc(/C(N)=N/OC(=O)N2c3ccccc3Sc3ccccc32)c1,-6.8,-6.8*,i,i,i,
CNS(=O)(=O)c1cc(Cl)ccc1Sc1ccccc1C(=O)O,x,i,x,x,x,
COc1ccc(CCNc2ncnc3cc(OC)c(OC)cc23)cc1OC,2.1,i,x,x,x,
Cc1ccc(-n2c(C)cc(C(=S)N3CCOCC3)c2C)cc1C,-7.4,-7.4*,x,x,x,
Cc1ccc(C(=O)Nc2cccc(C(=O)O)c2)cc1,1.5,i,x,x,x,
COc1ccc(OC)c(/C=C/C(=O)N2CCCc3ccccc32)c1,-7,-7*,-38%*,i,i,KCNQ2 inh confirm=i
CCOC(=O)CNC(c1ccccc1)c1cc(Br)ccc1NC(=O)CCN1CCOCC1 (configuration not stated),0.04,i,x,x,x,
Cc1ccc(OCC(=O)Nc2c(C)ccc3nsnc23)cc1,x,i,x,x,x,
CCc1ccc(-n2cccc2/C=C2/C(=N)N3C(=NC2=O)SN=C3S(C)(=O)=O)cc1,-10,-10*,-39%*,-41%*,-35%*,KCNQ2 inh confirm=i
O=C(COC(=O)/C=C/c1ccccc1[N+](=O)[O-])NCC(F)(F)F,0.79,i,x,x,x,
COc1cc(OC)c2ccc(=O)oc2c1C(CC(=O)N1CCCC1)c1ccc2c(c1)OCO2 (configuration not stated),1.1,i,x,x,x,
Cc1ccc2nc(-c3ccccc3)cc(C(=O)N3CCc4ccccc4C3)c2c1,-8.3,-8.3*,i,i,i,
Cc1ccccc1NC(=O)Cn1nnc(-c2ccc(N3CCOCC3)cc2)n1,0.42,i,x,x,x,
CC(=O)c1cccc(NC(=O)c2ccoc2C)c1,2.1,i,x,x,x,
O=C(CSc1n[nH]c(=O)[nH]c1=O)N/N=C/c1ccccc1O,0.06,i,x,x,x,
CC(C)(C)c1ccc(NC(=O)NC2CCCc3ccccc32)cc1 (configuration not stated),x,i,x,x,x,
